Screen size: about 52,000 compounds; about 1,700 (3.3%) were called active. The sample holds actives, similar compounds and a random draw of the others, so the mix is not that of the screen. No stated cut-off is given here; in the data, active means survival mostly below about 52% (no sharp cut-off); inactive means mostly above about 56%.

Data on 94 molecules can be found in PubChem BioAssay AID463173 (ICCB-Longwood Screening Facility, Harvard Medical School, 2010).

This assay deals with Wild type. As to the kind of experiment: S. aureus survival, RN4220 and DeltatarO strains – OD600, teichoic acid synthesis inhibitors, primary screen (AID 463173). The conditions noted are these: S. aureus RN4220 wild type/DeltatarO growth, OD600, 18 h, stronger effect = lower value, screened at 18.75 µg/mL (by protocol).
Consider `NC(=O)CSc1oc(-c2ccco2)nc1S(=O)(=O)c1ccc(Cl)cc1`, for which the survival is 68% (inactive).

As to `Cc1ccc(NC(=O)C2C3C=CC4(O3)C2C(=O)N(c2ccccc2F)C4C(=O)NC2CCCC2)cc1` (centres undefined), the survival is 84% (inactive).

Regarding `CCCCOC(=O)c1ccc(NC(=O)C2(c3cccs3)CCOCC2)cc1`, the survival was 72% (inactive).

For `COc1ccccc1NC(=O)CN(C)S(=O)(=O)c1cccc2cccnc12`, the survival was 117% (inactive).

On to `Cc1ccc(N2CCN(C(=O)c3c(C)oc4ncnc(N5CCOCC5)c34)CC2)c(C)c1`, for which the survival is 83% (inactive).

Take `CCS(=O)(=O)c1ncc(Cl)c(C(=O)Nc2ccccc2)n1`: the survival is 70% (inactive).

Turning to `O=C(c1cccn1-c1nnc(N2CCCCC2)s1)N1CCN(c2ccc(Cl)cc2)CC1`, the survival is 73% (inactive).

In the case of `Cc1ccc(C)c(N2CCN(C(=O)C3CCN(c4nc(-c5ccc(C(C)C)cc5)no4)CC3)CC2)c1`, the survival is 87% (inactive).

As to `CC(CC(=O)Nc1ccc(Br)cc1F)S(=O)(=O)c1ccc2c(c1)NC(=O)CO2` (centres undefined), the survival was 63% (inactive).

Turning to `CCN(CC)CCCNC(=O)c1c(C)oc2ncn(CC(C)C)c(=O)c12`, the survival was 81% (inactive).

As for `O=C(NCc1ccc(F)cc1)C(=O)NCC(c1ccco1)S(=O)(=O)c1cccs1` (centres undefined), the survival is 0% (active).

For the molecule `COc1ccc(OC)c(-c2cc(C(=O)NC(C)c3ccccc3)no2)c1` (centres undefined), the survival was -12% (active).

Consider `COCCNC(=O)CSc1c2c(nc3cc(Cl)ccc13)CCCC2`, for which the survival was 71% (inactive).

As to `CCOC(=O)c1ccc(NC(=O)CSc2nc(C)c(Cc3ccccc3)c(=O)[nH]2)cc1`, the survival is 80% (inactive).

Take `Cc1cc(NC(=O)c2cccnc2)cc(-c2nc3cc(Cl)ccc3o2)c1O`: the survival is 157% (inactive).

On to `COc1ccc(NC(c2nnc(-c3ccccc3)o2)c2ccccc2F)cc1Cl` (centres undefined), for which the survival was 65% (inactive).

With `CCc1nn2c(=O)cc(COC(=O)c3cccc(NC(=O)CCc4ccccc4)c3)nc2s1`, the survival is 72% (inactive).

For `O=C(Nc1noc2ccccc12)c1ccc(F)cc1`, the survival was 78% (inactive).

As to `CCOC(=O)c1cc(S(=O)(=O)Nc2cc(OC)ccc2OC)[nH]n1`, the survival was 123% (inactive).

Take `CCOc1ccc(NC(=O)Cn2cc(C(=O)C3CC3)c3ccccc32)cc1`: the survival is 78% (inactive).

Turning to `COc1ccc(CCNC(=O)c2ccc3c(c2)N(Cc2ccc(Cl)cc2)C(=O)c2ccccc2S3)cc1OC`, the survival is 55% (inactive).

Regarding `COc1ccccc1C(=O)Nc1c(C(=O)c2ccccc2)oc2ccccc12`, the survival was -3% (active).

Regarding `Cc1ccccc1-c1nc(CS(=O)CC(=O)N2CCN(c3cc(Cl)ccc3C)CC2)c(C)o1` (centres undefined), the survival was 10% (active).

As for `O=C(NCc1ccccc1)c1ccc2oc(=O)n(Cc3ccccc3)c2c1`, the survival was 71% (inactive).

`O=C(Cn1cnc(S(=O)(=O)N2CCCC2)c1)Nc1ccc(OC(F)(F)F)cc1`: the survival is 84% (inactive).

As to `Fc1ccc(-c2cn3cc(Cc4ccccc4Cl)sc3n2)cc1`, the survival was 53% (inactive).

For `COc1ccc(-c2cc(C(F)(F)F)nc(SCC(=O)NCc3ccc(F)cc3)n2)cc1`, the survival was 90% (inactive).

Consider `CCOc1ccc(NC(=O)c2sc3nc4c(c(-c5ccc(OC)cc5)c3c2N)C(=O)CC(C)(C)C4)cc1`, for which the survival was 69% (inactive).

Take `Cc1ccc(Cl)cc1N1CCN(C(=O)c2ccc3c(Cl)c4c(nc3c2)CCCC4)CC1`: the survival is 29% (inactive).

Consider `Cc1cccc(N(C)C(=O)Cn2cnc3nc4c(cc3c2=O)CCCC4)c1`, for which the survival is -1% (active).

`CCOC(=O)CC(NC(=O)c1cc2c(=O)n3cccc(C)c3nc2s1)c1ccc(OCC(C)C)c(OC)c1` (centres undefined): the survival is 77% (inactive).

Turning to `Cc1ccc(-n2c(=O)c3c(C)c(C(=O)N(C)C)sc3n(Cc3ccccc3C)c2=O)cc1C`, the survival was 73% (inactive).

Turning to `COc1ccc(C2CC(=O)N(Cc3ccc(F)cc3)c3ccccc3S2)cc1` (centres undefined), the survival is 30% (inactive).

`CCOC(=O)c1[nH]c2c(c1Cc1ccccc1C)C(=O)CC(c1ccccc1)C2` (centres undefined): the survival was 95% (inactive).

Regarding `CCN(c1ccccc1)S(=O)(=O)c1cc(C(=O)Nc2ccc(Br)cc2)ccc1F`, the survival was 1% (active).

In the case of `Cc1ccc(CN2CCC(CNc3ncnc4onc(-c5ccc(F)cc5)c34)CC2)cc1`, the survival is -4% (active).

For `COc1ccc(-c2noc(-c3ccc(NCCc4ccccc4)c([N+](=O)[O-])c3)n2)cc1`, the survival is 84% (inactive).

Consider `Cc1nn2c(C)c(C(=O)N3CCN(c4ccc(Cl)cc4)CC3)cnc2c1-c1ccc(F)cc1`, for which the survival is 72% (inactive).

Take `CCCCCOC(=O)CSc1ncnc2sc3c(c12)CCC(C)C3` (centres undefined): the survival was -1% (active).

For the molecule `Cc1cccc(C)c1OCCn1c(C2CC(=O)N(Cc3ccc(F)cc3)C2)nc2ccccc21` (centres undefined), the survival was -4% (active).

As for `On1c2c(c3c4nonc4ccc31)CCCC2`, the survival is 8% (active).

`Cc1ccc(C)c(CSc2c(C(C)C)cnc3c2c(=O)n(C)c(=O)n3C)c1`: the survival was 126% (inactive).

With `Cc1noc(-c2ccc(-c3noc(-c4ccc(Cl)cc4)n3)cc2)n1`, the survival was 87% (inactive).

On to `CCCCC(=O)OC1=C(C(=O)c2ccccc2)N(CC)S(=O)(=O)c2ccccc21`, for which the survival is 71% (inactive).

For the molecule `COc1ccccc1N1CCN(c2ncnc3c2c(-c2ccccc2)cn3-c2cccc(Cl)c2)CC1`, the survival is 74% (inactive).

In the case of `Cc1cc(C)cc(NC(=O)CCS(=O)(=O)c2cccc3nsnc23)c1`, the survival is 64% (inactive).

Turning to `CCc1ccc(NC(=O)Cn2cnc3sc(C)c(S(=O)(=O)N4CCN(c5ccccc5OC)CC4)c3c2=O)cc1`, the survival is 138% (inactive).

In the case of `COc1cccc(-c2cc(C(F)(F)F)nc(NCCc3ccccc3)n2)c1`, the survival is -7% (active).

As to `CCn1c2ccccc2c2cc(CN3CCN(Cc4ccccc4Cl)CC3)ccc21`, the survival was 1% (active).

Consider `COC(=O)c1ccc(NC(=O)CN2CCCN(Cc3ccc(Cl)cc3)S2(=O)=O)cc1`, for which the survival was 110% (inactive).

Turning to `COc1ccc(-c2ccc(NS(=O)(=O)c3cccc(Cl)c3)cc2)nn1`, the survival was 82% (inactive).

For the molecule `Cc1ccc(OCCCC(=O)Nc2sc3c(c2C(N)=O)CCCC3)cc1`, the survival is 57% (inactive).

With `O=C(COC(=O)c1cccc(NC(=O)c2ccc(Br)cc2)c1)c1ccc(Cl)cc1`, the survival is 93% (inactive).

As to `CCOC(=O)c1c(NC(=O)c2cc3nc(-c4ccccc4)cc(C(F)(F)F)n3n2)sc2c1CCC(C)C2` (centres undefined), the survival was 65% (inactive).

With `COc1ccc(CCNC(=O)c2cc(-c3ccc(C)cc3)nc3n[nH]c(-c4ccc(F)cc4)c23)cc1OC`, the survival was 136% (inactive).

Turning to `Cc1ccc(Cl)cc1N1CCN(C(=O)c2cc3ccc4cccnc4c3[nH]2)CC1`, the survival is 129% (inactive).

Regarding `CCC12C=CCN3CCC4(c5ccc(OC)cc5NC4C(O)(C(=O)OC)C1OC(C)=O)C32` (centres undefined), the survival was 100% (inactive).

As to `Cc1ccc2[nH]c(=O)c3cc(C(=O)N(CCCOC(C)C)Cc4ccco4)sc3c2c1`, the survival was 71% (inactive).

As to `COc1ccc(Cn2c(CO)cnc2SCC(=O)NCc2ccco2)cc1`, the survival was -6% (active).

Consider `COc1ccc(-c2cc(-c3ccccc3)c(C#N)c(SCC(O)CS(=O)(=O)Cc3ccc(Cl)cc3)n2)cc1` (centres undefined), for which the survival is 141% (inactive).

With `CCOc1cccc(C2c3c(-c4cc(C)ccc4O)n[nH]c3C(=O)N2Cc2ccco2)c1` (centres undefined), the survival is 27% (inactive).

As to `COc1ccc(NC(=O)N2CCN(c3cc(-c4noc(C)n4)ccc3C)CC2)c(OC)c1`, the survival was 133% (inactive).

For `CCOC(=O)c1c(C)sc(-c2c(-c3ccc(OC)c(F)c3)[nH]c3[nH]c(=O)[nH]c(=O)c23)c1O`, the survival was 111% (inactive).

Consider `CC(C)S(=O)(=O)c1oc(-c2ccc(F)cc2)nc1S(=O)(=O)c1ccc(F)cc1`, for which the survival was 26% (inactive).

On to `Cc1ccc(Sc2c(C)nn(-c3ccccc3)c2OC(=O)C(C)(C)C)cc1`, for which the survival was -6% (active).

`COC(=O)c1c(NC(=O)COc2ccc(OC)cc2)sc2c1CCC(C)C2` (centres undefined): the survival was 86% (inactive).

As to `Cc1ccc(NC(=O)N2CCN(c3cc(-c4noc(C)n4)ccc3C)CC2)c(F)c1`, the survival is -6% (active).

For the molecule `O=C(c1ccccc1)N1CCCC(c2nc3c(nnn3Cc3ccc(F)cc3F)c(=O)[nH]2)C1` (centres undefined), the survival is 104% (inactive).

Consider `COc1ccccc1-c1cc(C(=O)Nc2sc3c(c2C#N)CCCC3)no1`, for which the survival is 140% (inactive).

For `COc1ccc(-c2noc(CN(C(=O)C(C)Oc3ccc(C)cc3)C(C)C)n2)cc1` (centres undefined), the survival was 77% (inactive).

With `Cc1ccc(C)c(N2CCN(C(=O)c3cc(S(=O)(=O)N4CCCCCC4)cn3C)CC2)c1`, the survival is 77% (inactive).

In the case of `Cc1ccccc1C(=O)Nc1cccc(C(=O)OCc2cc(=O)n3ccsc3n2)c1`, the survival was 64% (inactive).

For the molecule `COc1cc(NC(=O)CC(C)S(=O)(=O)c2ccc3c(c2)CCN3C(C)=O)cc(OC)c1OC` (centres undefined), the survival was 76% (inactive).

Consider `O=C(Nc1ccccn1)c1ccccc1O`, for which the survival is 110% (inactive).

On to `CCOc1cc(Br)c(C2C(C(=O)OC)=C(C)NC3=C2C(=O)c2ccccc23)cc1OCC` (centres undefined), for which the survival is 96% (inactive).

In the case of `COc1cccc(Nc2sc(C(=O)c3ccc(Cl)cc3)c(N)c2C(=O)NCCc2ccc(OC)c(OC)c2)c1`, the survival is 75% (inactive).

In the case of `CC1CCN(S(=O)(=O)c2ccc3c(c2)N(CC(=O)NCCN(C)C)C(=O)CO3)CC1`, the survival was 76% (inactive).

For `Cc1ccc(Cn2c(=O)n(Cc3ccccc3)c(=O)c3c(C)c(C)sc32)cc1`, the survival is 83% (inactive).

Consider `COc1ccc(OC)c(NC(=O)C2=C(C)C(=O)OC23CCCCCC3)c1`, for which the survival is 129% (inactive).

As to `COc1ccccc1NC(=O)c1c(NC(=O)c2cccs2)sc2c1CCC(C(C)(C)C)C2` (centres undefined), the survival was 118% (inactive).

Consider `Cc1ccc(OC(=O)CSc2nnc(CNC(=O)c3ccccc3)o2)cc1`, for which the survival is 87% (inactive).

For `CC(C)c1ccc(NC(=O)c2ccc(CN3CC(=O)N4CCCCC4C3=O)cc2)cc1` (centres undefined), the survival was 90% (inactive).

With `Cc1nc2ccccc2c(=O)n1/N=C1\C(=O)N(C)c2ccccc21`, the survival was 108% (inactive).

For `CCOc1ccc(NC(=O)Cn2c(=O)n(Cc3ccc(C(=O)NCc4ccc5c(c4)OCO5)cc3)c(=O)c3ccccc32)cc1`, the survival was 98% (inactive).

Consider `Cc1ccc(C(CC(=O)NCC2(c3ccccc3)CCCC2)c2ccccc2)c(O)c1` (centres undefined), for which the survival was 36% (inactive).

Consider `COc1ccc(NC(=O)Cn2cc(S(=O)(=O)c3ccccc3)c(=O)c3cc4c(cc32)OCO4)cc1`, for which the survival is 79% (inactive).

For the molecule `COC(=O)c1ccc2c(=O)n(CCCCCC(=O)N3CCN(c4cccc(C)c4C)CC3)c(=O)[nH]c2c1`, the survival was 97% (inactive).

For `COc1ccc(OC)c(C(=O)CC2(O)C(=O)N(Cc3ccccc3C)c3ccccc32)c1` (centres undefined), the survival was 118% (inactive).

Regarding `CCOC(=O)c1cccc(NC(=O)CSc2ncc3c(n2)-c2ccc(Cl)cc2N(Cc2ccccc2)S3(=O)=O)c1`, the survival is 87% (inactive).

With `Cc1cccc(OC(=O)c2cc(-c3ccc4c(c3)OCCO4)on2)c1C`, the survival was -6% (active).

Regarding `CCc1cccc2c(-c3ccccc3)nc(SCC(=O)Nc3ccc(OC)cc3)nc12`, the survival is 98% (inactive).

As for `CCC(Sc1nnc(C)n2c1cc1occc12)C(=O)Nc1ccccc1OC` (centres undefined), the survival is 90% (inactive).

With `CCC(C)c1ccc(OCC(=O)Nc2cccc(-c3nc4ncccc4o3)c2)cc1` (centres undefined), the survival is 6% (active).

With `Cc1cc(C)cc(NS(=O)(=O)c2ccc3c(c2)NC(=O)C(C)S3)c1` (centres undefined), the survival is 12% (active).
